PubChem BioAssay (EPA / NIEHS)
Where “and” joins values, the source holds several entries; their conditions need not be identical. Equal values may be shown once. The source holds several records for some structures; these can differ, active in one and inactive in another. Calls of active or inactive are those of the source. Rule for the calls: active = hit-call score of the fitted dose curve at least 0.9, where 1 is the maximum; inactive = score below 0.9.

Tests used:
CD90, THY1 (gene 7070) = experiment: BSK_BF4T_CD90: BioMAP Diversity Plus: BF4T Assay for CD90 Biomarker Activity (AID 2284262); details: primary human bronchial epithelial cells with fibroblasts
In short: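 CD90 levels by ELISA after 24 h treatment of human bronchial epithelial cell/dermal fibroblast cultures, analysed versus DMSO. Overt cytotoxicity checked in parallel cultures by sulforhodamine B staining.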

[1] = read-out: Interleukin-8 (IL8), CXCL8 (gene 3576); experiment: BSK_BF4T_IL8: BioMAP Diversity Plus: BF4T Assay for Interleukin-8 (IL8) Biomarker Activity (AID 2284263); details: primary human bronchial epithelial cells with fibroblasts
In short: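 Human bronchial epithelial cells with dermal fibroblasts co-culture; IL-8 measured by ELISA 24 hours after dosing, fitted vs DMSO. Cytotoxicity tracked in parallel cultures by SRB total-protein staining.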

[2] = read-out: Interleukin-1 alpha (IL1a), IL1A (gene 3552); experiment: BSK_BF4T_IL1a: BioMAP Diversity Plus: BF4T Assay for Interleukin-1 alpha (IL1a) Biomarker Activity (AID 2284264); details: primary human bronchial epithelial cells with fibroblasts
In short: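 ELISA read-out of IL-1α from bronchial epithelial cell/dermal fibroblast co-cultures 24 h after compound addition. Increases scored against DMSO negative control. Cytotoxicity monitored by sulforhodamine B staining of parallel cultures.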

Decorin, DCN (gene 1634) = experiment: BSK_MyoF_Decorin: BioMAP Diversity Plus: MyoF Assay for Decorin Biomarker Activity (AID 2284265); details: primary human lung fibroblasts
In short: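 In this multiplexed fibroblast system, secreted or surface decorin is detected by ELISA one day after dosing, with increases scored against the DMSO vehicle.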

[3] = BSK_MyoF_SRB: Viability Assessment in the BioMAP Diversity Plus: MyoF Assay (AID 2284267); details: primary human lung fibroblasts;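 note: total protein by SRB absorbance in parallel cultures as cytotoxicity measure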
In short: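 Lung fibroblast cultures, 24 h post-dose; fix 10% TCA, stain 0.1% SRB, read 560 nm. Signal = total protein as cytotoxicity measure; fitted relative to DMSO negative control.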

[4] = read-out: Matrix Metallopeptidase 1 (MMP1), MMP1 (gene 4312); experiment: BSK_MyoF_MMP1: BioMAP Diversity Plus: MyoF Assay for Matrix Metallopeptidase 1 (MMP1) Biomarker Activity (AID 2284268); details: primary human lung fibroblasts
In short: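 Fibroblasts from human lung receive compound for 24 h before ELISA quantitation of MMP1. DMSO serves as baseline, and the endpoint is fitted for signal gain.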

[5] = read-out: TIMP metallopeptidase inhibitor 1 (TIMP1), TIMP1 (gene 7076); experiment: BSK_MyoF_TIMP1: BioMAP Diversity Plus: MyoF Assay for TIMP metallopeptidase inhibitor 1 (TIMP1) Biomarker Activity (AID 2284269); details: primary human lung fibroblasts
In short: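 ELISA quantified TIMP-1 levels after 24 h dosing of primary human lung fibroblasts, with DMSO as baseline. Parallel SRB total protein staining (0.1% SRB after TCA fixation, 560 nm) flagged overt cytotoxicity.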

[6] = read-out: Matrix Metallopeptidase 3 (MMP3), MMP3 (gene 4314); experiment: BSK_BF4T_MMP3: BioMAP Diversity Plus: BF4T Assay for Matrix Metallopeptidase 3 (MMP3) Biomarker Activity (AID 2284271); details: primary human bronchial epithelial cells with fibroblasts
In short: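 MMP-3 level read by ELISA after 24 h chemical exposure of bronchial epithelial cell/dermal fibroblast co-cultures, fitted upward relative to DMSO. Parallel cultures stained with 0.1% SRB after TCA fixation gauge overt cytotoxicity.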

[7] = read-out: Tissue plasminogen activator (tPA), PLAT (gene 5327); experiment: BSK_BF4T_tPA: BioMAP Diversity Plus: BF4T Assay for Tissue plasminogen activator (tPA) Biomarker Activity (AID 2284272); details: primary human bronchial epithelial cells with fibroblasts
In short: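 tPA level quantified by ELISA at 24 h post-treatment in bronchial epithelial/dermal fibroblast co-cultures, gain of signal scored against DMSO baseline. Parallel cultures stained with 0.1% SRB (560 nm) to flag overt cytotoxicity.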

[8] = BSK_BF4T_SRB: Viability Assessment in the BioMAP Diversity Plus: BF4T Assay (AID 2284274); details: primary human bronchial epithelial cells with fibroblasts
In short: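 Cytotoxicity measured as total protein: cells fixed with 10% TCA, stained with 0.1% SRB, read at 560 nm. Bronchial epithelial/dermal fibroblast co-culture, 24 h after dosing, with positive-direction fitting relative to DMSO.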

Measured: AC50

O=P(O)(O)CCC(F)(F)C(F)(F)C(F)(F)C(F)(F)C(F)(F)C(F)(F)C(F)(F)C(F)(F)F
inactive: CD90, THY1 (gene 7070) | [1] | [2] | Decorin, DCN (gene 1634) | [3] | [4] | [5] | [6] | [7] | [8]
active: [7] 19.2 µM

C=CC(=O)OCCC(F)(F)C(F)(F)C(F)(F)C(F)(F)C(F)(F)C(F)(F)C(F)(F)C(F)(F)F
inactive: all assays above

CN(C)c1ccc(C(=C2C=CC(=[N+](C)C)C=C2)c2ccccc2)cc1
active: [3] 0.485 µM | [5] 0.697 µM
inactive: Decorin, DCN (gene 1634) | [4]

OCCN1CN(CCO)CN(CCO)C1
inactive: Decorin, DCN (gene 1634) | [3] | [4] | [5]

O=C(O)C(F)(F)OC(F)(F)C(F)(F)OC(F)(F)C(F)(F)OC(F)(F)C(F)(F)C(F)(F)C(F)(F)F
active: CD90, THY1 (gene 7070) 14.6 µM | [1] 53.7 µM | [2] 11 µM and 13.4 µM | Decorin, DCN (gene 1634) 17.3 µM | [3] 13 µM and 9.16 µM | [5] 8.18 µM and 8.09 µM | [6] 14.4 µM and 8.19 µM | [7] 8.23 µM and 8.02 µM
inactive: CD90, THY1 (gene 7070) | [1] | Decorin, DCN (gene 1634) | [4] | [8]

CC[N+](CC)(CC)Cc1ccccc1
inactive: Decorin, DCN (gene 1634) | [3] | [4] | [5]

COC1=CC(=O)C[C@@H](C)[C@]12Oc1c(Cl)c(OC)cc(OC)c1C2=O
inactive: Decorin, DCN (gene 1634) | [3] | [5]
active: [4] 20 µM

CN(Cc1cnc2nc(N)nc(N)c2n1)c1ccc(C(=O)N[C@@H](CCC(=O)O)C(=O)O)cc1
inactive: CD90, THY1 (gene 7070) | [1] | [2] | Decorin, DCN (gene 1634) | [3] | [4] | [5] | [6] | [7] | [8]
active: [1] 2.65 µM

OCC(F)(F)C(F)(F)C(F)(F)C(F)(F)C(F)(F)C(F)(F)C(F)(F)C(F)(F)C(F)(F)C(F)(F)C(F)(F)F
inactive: all assays above

Cc1ccc(C(=O)c2ccccc2)cc1
inactive: Decorin, DCN (gene 1634) | [3] | [5]
active: [4] 38.7 µM

Cc1ccc(N=Nc2c(O)ccc3ccccc23)c(C)c1
inactive: Decorin, DCN (gene 1634) | [3] | [4] | [5]

CC(C)(C)c1ccc(O)c(O)c1
inactive: Decorin, DCN (gene 1634) | [4]
active: [3] 33.5 µM | [5] 31.2 µM

NC(=NCCCCCCN=C(N)/N=C(\N)Nc1ccc(Cl)cc1)/N=C(\N)Nc1ccc(Cl)cc1
active: Decorin, DCN (gene 1634) 9.05 µM | [3] 4.76 µM | [4] 9 µM | [5] 4.84 µM

CCCCCCCCCCCCCCCCCC[N+](C)(C)Cc1ccccc1
active: Decorin, DCN (gene 1634) 10 µM | [3] 2.65 µM | [5] 4.88 µM
inactive: [4]

COc1cc(OC)nc(NC(=O)NS(=O)(=O)Nc2ccccc2C(=O)N(C)C)n1
inactive: Decorin, DCN (gene 1634) | [3] | [4] | [5]

Clc1ccc(Nc2nnc(Cc3ccncc3)c3ccccc23)cc1
inactive: Decorin, DCN (gene 1634) | [4] | [5]

C=CC(C)(CCC=C(C)C)OC(C)=O (configuration not stated)
inactive: Decorin, DCN (gene 1634) | [3] | [4] | [5]

O=C1OC2(c3ccccc31)c1cc(I)c(O)c(I)c1Oc1c2cc(I)c(O)c1I
inactive: [3]
active: Decorin, DCN (gene 1634) 2.56 µM | [4] 0.605 µM | [5] 7.73 µM

O=S(=O)(O)C(F)(F)C(F)(F)C(F)(F)C(F)(F)C(F)(F)C(F)(F)C(F)(F)C(F)(F)C(F)(F)C(F)(F)F
active: [1] 2.65 µM and 6.99 µM | [7] 2.39 µM
inactive: CD90, THY1 (gene 7070) | [2] | Decorin, DCN (gene 1634) | [3] | [4] | [5] | [6] | [7] | [8]
